Shown are actives, neighbours in structure and some others; about 12% of the full set was active somewhere.
ROMK primary = modulates human ROMK potassium channel activity | AID 1918 | P48048 | Tet-inducible ROMK, thallium flux fluorescence; actives lie on both sides | B-score at 10 µM | 130,000 compounds, 2% hits;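 active means signal ratio slope over the read window, or its plate-corrected B-score, at least 3 SD from the plate mean, either direction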;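 further: B-score of the F/F0 ratio slope over 7 to 12 s after thallium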
Insulin prom up = MIN6 insulin promoter up-regulation; 190,000 compounds, 0.3% hits; MIN6 insulin promoter-GFP reporter, high-content imaging; hits give high values; z-score at 5 µM; AID 1625;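 active means z-score above 3 at 5 µM with at least 500 cells counted in the well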
Insulin prom inh = TRM-6 insulin promoter activity inhibition | TRM-6 cells (human fetal islet line), insulin promoter-eGFP reporter, imaging; reporter expression induced with tamoxifen | inhibition, % at 2 µM | 130,000 compounds, 0.9% hits | AID 1273;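 active means inhibition above the mean plus 3 SD, with well images judged a real hit on visual review, cut at about 60% in these data, passing the limit was not always enough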
WT yeast gro inh = growth inhibition of WT yeast, mitochondrial fusion screen | mitochondrial fusion phenotypic screen, WT strain | inhibition, % at 10 µM | 190,000 compounds, 2.1% hits | AID 1362; in the data active means inhibition above about 58%; tested in S. cerevisiae
Cl transport mod = modulators of human KCC2 chloride dependent transport. KCC2 cells, thallium flux FluoZin-2 fluorescence. B-score of Tl+ flux slope (higher = more flux/activation; lower = inhibition) at 10 µM. 190,000 compounds, 2.2% hits. AID 1456;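 active means thallium flux slope and its plate-corrected score both differing from the plate sample mean at a set confidence after two filtering rounds, in either direction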;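 further: slope of fluorescence scaled to starting intensity during 10 to 20 s after thallium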
Target sequence (Q9H2X9 whole entry, looked up): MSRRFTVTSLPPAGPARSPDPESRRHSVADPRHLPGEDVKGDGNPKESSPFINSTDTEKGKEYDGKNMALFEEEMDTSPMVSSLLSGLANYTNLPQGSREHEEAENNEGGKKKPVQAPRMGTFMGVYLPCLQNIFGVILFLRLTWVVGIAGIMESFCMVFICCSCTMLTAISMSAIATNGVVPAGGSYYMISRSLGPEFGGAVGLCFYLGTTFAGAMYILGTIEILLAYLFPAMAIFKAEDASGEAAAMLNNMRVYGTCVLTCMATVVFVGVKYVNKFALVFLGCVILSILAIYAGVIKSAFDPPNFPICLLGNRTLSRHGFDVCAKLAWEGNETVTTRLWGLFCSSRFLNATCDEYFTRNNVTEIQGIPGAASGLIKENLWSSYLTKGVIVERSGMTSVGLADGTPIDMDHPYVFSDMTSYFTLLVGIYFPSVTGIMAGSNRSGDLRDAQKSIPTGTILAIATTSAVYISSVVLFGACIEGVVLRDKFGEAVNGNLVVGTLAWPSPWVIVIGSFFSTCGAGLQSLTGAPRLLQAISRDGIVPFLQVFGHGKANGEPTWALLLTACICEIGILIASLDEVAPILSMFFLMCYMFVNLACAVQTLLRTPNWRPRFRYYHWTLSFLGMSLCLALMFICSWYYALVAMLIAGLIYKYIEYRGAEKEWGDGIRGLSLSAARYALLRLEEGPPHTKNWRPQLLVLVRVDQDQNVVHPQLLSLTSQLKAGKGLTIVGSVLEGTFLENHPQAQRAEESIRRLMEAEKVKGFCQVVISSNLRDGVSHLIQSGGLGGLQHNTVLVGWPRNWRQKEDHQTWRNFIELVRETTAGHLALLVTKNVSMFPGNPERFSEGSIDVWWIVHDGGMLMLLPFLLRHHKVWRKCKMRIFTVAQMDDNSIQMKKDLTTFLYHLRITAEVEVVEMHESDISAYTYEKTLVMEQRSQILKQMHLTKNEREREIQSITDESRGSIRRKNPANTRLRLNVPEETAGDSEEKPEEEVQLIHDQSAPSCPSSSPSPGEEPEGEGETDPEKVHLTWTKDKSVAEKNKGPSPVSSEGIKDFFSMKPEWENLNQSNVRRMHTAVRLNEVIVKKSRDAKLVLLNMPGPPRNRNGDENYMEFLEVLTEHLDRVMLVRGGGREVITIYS
Lmaj promast = Leishmania major promastigote growth inhibition; inhibition, % at 10 µM; Leishmania major promastigotes, resazurin fluorescence viability; 200,000 compounds, 9% hits; in the data active means inhibition above about 50%;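 further: promastigotes grown with compound for 44 hours at 28 °C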
Active calls of the source: *; ? = inconclusive; / = not tested or not shown.

SMILES	ROMK primary	Insulin prom up	Insulin prom inh	WT yeast gro inh	Cl transport mod	Lmaj promast
CC(=O)Nc1ccc(OCC(O)Cn2c3ccccc3c3ccccc32)c(C)c1 (stereo not given)	1.2	-0.97	/	5	-1.2	75*
COc1ccc(N2CCN(C(=O)c3cccc(F)c3)CC2)c([N+](=O)[O-])c1	-1.1	-0.61	/	17	-0.25	-4
COCCN(C)Cc1cn(-c2ccc(F)cc2F)nc1-c1ccccc1C	0.048	0.17	/	7	1.5	11
O=C(Cc1ccccc1)N/N=C/c1cc(Br)cc(Cl)c1O	-0.099	1.1	/	6	-1.1	82*
O=C(CSCc1ccc([N+](=O)[O-])cc1)N/N=C/c1cccnc1	0.43	0	/	4	0.17	-2
O=C(CCCCC(=O)N1CCN(c2ccccc2)CC1)N1CCN(c2ccccc2)CC1	/	-0.21	/	5	/	/
Cc1ccc(C(=O)CSc2nnc(CNc3ccc(C)cc3C)n2Cc2ccco2)cc1	/	0.11	/	25	-0.45	60*
CCCCN1CN(Cc2ccco2)CNC1=S	0.25	-0.36	/	-2	-0.62	-7
CCCn1c(NC(=O)c2ccc(F)cc2)nc2ccccc21	0.069	-1.4	/	-12	0.93	17
CCN(CC)c1ccc2c(Cl)c(Br)c(=O)oc2c1	/	/	-133	77*	-1.9	69*
CCc1ccc(C2C(C(C)=O)=C(C(=O)OC)Nc3nnnn32)cc1 (stereo not given)	/	0.38	0	-8	-0.35	-6
O=C(NCCSCc1ccc(Cl)cc1Cl)c1ccc(CN2CCOCC2)cc1	/	-1.7	7	55	-0.45	89*
Fc1ccc(NC(=S)N2N=CCC2c2ccccc2)cc1 (stereo not given)	-1	1.5	30	16	0.43	8
Cc1cc(C)n(CC(=O)n2c3ccccc3c3ccccc32)n1	/	/	4	11	0.0037	-5
NC(=O)COC(=O)c1cccc(S(=O)(=O)N2CCCCC2)c1	-0.25	1.5	-11	6	-0.69	4
CCCCC(=O)N/N=C/c1ccc(-c2ccc([N+](=O)[O-])cc2)o1	-0.96	0.29	-29	6	-1.1	14
COc1ccc(CCn2c(-c3ccco3)nc3nc4ccccc4nc32)cc1	/	-0.64	-179	13	-0.29	18
CCOc1ccc(CCNc2ccc3nnc(-c4ccccc4)n3n2)cc1OCC	0.42	-2.8	-7	1	-0.27	77*
COc1ccc(CCN(C(=O)c2ccccc2)C2=CC3CCC(C2)N3C)cc1OC (stereo not given)	/	0.03	-6	-17	/	-3
COc1ccc(/C=C(/C#N)C(=O)Nc2ccccc2C)cc1C(=O)O	0.2	0.44	3	10	2	59*
O=C(c1ccc(Cl)cc1)C1CCN(C(=O)NC2CCCCC2)CC1	/	-0.3	-24	19	-2.4	52*
COc1ccc2c(c1)-c1c(ssc1=S)C(C)(C)N2S(=O)(=O)c1ccc(C)cc1	/	-0.12	10	41	-3.4	92*
O=C(Nc1ccc(C(=O)OC[C@@H]2CCCN3CCCC[C@H]23)cc1)c1cccc(Br)c1	0.3	-0.77	19	12	-0.12	68*
COc1ccc(C2c3c(oc4ccccc4c3=O)C(=O)N2c2ccccn2)cc1 (stereo not given)	/	0.71	/	6	/	2
COc1cc(C)nc(OCCNS(=O)(=O)c2cc(C)ccc2C)n1	/	0.67	19	-6	0.012	0
SMILES	ROMK primary	Insulin prom up	Insulin prom inh	WT yeast gro inh	Cl transport mod	Lmaj promast
O=C(Cc1cccs1)NCCN1CCOCC1	/	0.24	20	3	0.044	50*
Cc1[nH]c(=O)c(C#N)cc1-c1ccccc1	/	0.11	-54	-2	/	-9
CC(NCc1ccc(-c2ccccc2)cc1)C(O)c1ccccc1 (stereo not given)	/	0.16	-66	68	0.44	99*
O=C(CSCc1ccccc1Cl)Nc1c[nH]c(=O)[nH]c1=O	/	0.64	21	-11	0.35	59*
Cc1ccc2oc(=O)c3cnn(CC(=O)NCCc4ccsc4)c3c2c1	/	-0.35	/	3	-1.3	1
CC(C)(C)C1CCC(=NOC(=O)c2ccc(F)cc2)CC1 (stereo not given)	-0.081	0.26	0	98*	0.085	-3
CC(C)OC(=O)c1cc(C(=O)c2cc(F)ccc2O)coc1=N	-1.1	0.54	-59	15	0.21	-2
CCCCNC(=O)OC1CCS(=O)(=O)C1 (stereo not given)	/	-0.79	/	15	/	-6
CCOc1cc(S(=O)(=O)N2CCCCC2)ccc1Cl	-0.43	-0.01	/	6	-0.19	11
CC(=O)c1ccc(-n2cc(-c3ccc(C(C)(C)C)cc3)[n+]3c2SCCC3)cc1	-1.5	-2.7	/	13	-0.71	100*
CC1(C(=O)OCC(=O)Nc2ccc3ccccc3c2)CC1(Cl)Cl (stereo not given)	-0.093	-0.06	/	66*	-0.12	10
O=S(=O)(c1ccccc1F)N(Cc1ccco1)Cc1nnc(-c2ccccc2Br)o1	-0.4	-0.2	-7	0	/	65*
C=CCc1cc(Cl)ccc1OCCN1CC(C)OC(C)C1 (stereo not given)	-0.66	-0.71	15	35	0.25	83*
Cc1ccc(NC2=C/C(=N/S(=O)(=O)c3cccs3)c3ccccc3C2=O)cc1	/	0.01	34	55	1	99*
CCN(CC)CCOC(=O)c1ccc2c(c1)OCCO2	0.66	-0.11	45	-7	-0.058	8
Cc1ccc(O)c(C(CC(=O)NC(C)C)c2ccccc2)c1 (stereo not given)	1.7	0.03	-18	5	0.058	7
O=C(Nc1cccc(Cl)c1)Nc1ccccc1-n1ccnc1	-0.63	0.99	/	14	/	74*
CCn1c2ccccc2c2cc(NC(=O)CSc3nnc(-c4cccc(C)c4)o3)ccc21	0.38	/	1	24	1	92*
CC(C)OCCCNc1ncnc2c1[nH]c1ccccc12	/	?	31	12	0.26	70*
CCOC(=O)C1CCCN(C(=O)c2cc3c(C)nc4ccccc4c3o2)C1 (stereo not given)	-0.7	0.03	-3	-7	/	77*
CC1C(=O)Nc2ccccc2N1C(=O)C1CC1 (stereo not given)	0.24	-0.66	-42	-33	-0.8	-8
O=C(c1ccccc1)C1Oc2ccccc2C2CC(c3cccs3)=NN12 (stereo not given)	-0.63	/	19	17	0.22	65*
CCNC(=O)/C(=C\c1ccccc1)NC(=O)/C=C/c1ccccc1	/	0.24	16	2	0.86	85*
CCOc1ccc(S(=O)(=O)N(CC)CC)cc1NS(=O)(=O)c1ccc(F)c(F)c1F	-1.8	0.09	22	7	-1.6	60*
Cc1c(C=O)c2ccccc2n1CC(=O)NC(C)c1ccccc1 (stereo not given)	/	/	/	-6	-0.42	-3
COc1cccc2[nH]c3c(N4CCC(C(N)=O)CC4)ncnc3c12	0.37	0.3	14	3	/	20
CC(=O)N(c1cccc(Br)c1)C1C=CS(=O)(=O)C1 (stereo not given)	0.41	0.03	-265	8	0.41	-1
C=CCn1c(=N)n(CC(=O)O)c2ccccc21	0.97	-0.41	/	0	0.056	4

Assay outcomes: PubChem, several laboratories
